# Laboratory results reported in PubChem BioAssay.
# Activity calls are given as the source filed them. Unless noted, how the calls were made is not given here.
# Tests used:
# [1] = A549 cell viability effects, profiling panel, calcein-AM fluorescence, 48 h, basal (AID 1162); conditions: higher = more signal; further: test concentration not given here
# [2] = adipocyte viability effects, profiling panel, cell-based, 3T3-L1 adipocytes, calcein-AM fluorescence, 48 h, basal (AID 1163); conditions: 3T3-L1 adipocytes viability, higher = more signal; further: test concentration not given here
# [3] = HepG2 cell viability effects, profiling panel, calcein-AM fluorescence, 48 h, basal (AID 1164); conditions: higher = more signal; further: test concentration not given here
# [4] = MM1S cell viability effects, profiling panel, calcein-AM fluorescence, 48 h, basal (AID 1165); conditions: higher = more signal;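 further: viability of MM1S multiple myeloma cells under basal unstimulated conditions; test concentration not given here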
# [5] = basal RPMI8226 viability, no added stimulus, profiling panel, cell-based, calcein-AM fluorescence, 48 h, PK04 Diversity Set (AID 1166); conditions: RPMI8226 myeloma viability, higher = more signal;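 further: cells grown under basal conditions without added stimulus; test concentration not given here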
# [6] = basal HepG2 mitochondrial membrane potential changes, profiling panel, cell-based, JC-1 fluorescence, 24 h, 100 nL compound (AID 1167); conditions: higher = more signal; further: test concentration not given here
# [7] = basal 3T3-L1 adipocyte mitochondrial potential changes, profiling panel, cell-based, JC-1 fluorescence, 3T3-L1 adipocytes, 24 h, 100 nL compound (AID 1168); conditions: JC-1 mitochondrial fluorescence, higher = more signal, called active from +8 up or from −8 down; further: test concentration not given here
# [8] = basal RPMI8226 mitochondrial membrane potential changes, profiling panel, cell-based, JC-1 fluorescence, 24 h, 100 nL compound (AID 1169); conditions: RPMI8226 myeloma, JC-1 mitochondrial potential fluorescence, higher = more signal; further: test concentration not given here
# [9] = basal MM1S mitochondrial membrane potential changes, profiling panel, cell-based, JC-1 fluorescence, 24 h, 100 nL compound (AID 1170); conditions: higher = more signal; further: test concentration not given here
# [10] = A549 lung cancer cell viability effects, profiling panel, resazurin fluorescence, 24 h, PK04 Diversity Set (AID 1171); conditions: higher = more signal, called active from +8 up or from −8 down; further: test concentration not given here
# [11] = HepG2 liver cancer cell viability effects, profiling panel, resazurin fluorescence, 24 h, PK04 Diversity Set (AID 1172); conditions: higher = more signal; further: test concentration not given here
# [12] = basal S. cerevisiae growth modulation, no modifier, primary screen, OD600, strain BY4716, 24 h, basal condition (AID 1173); conditions: OD600, 24 h, higher = more signal, called active from +8 up or from −8 down
# [13] = MM1S myeloma cell viability, profiling panel, resazurin fluorescence, basal, 24 h, PK04 Diversity Set (AID 1174); conditions: higher = more signal, called active from +8 up or from −8 down;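 further: MM1S multiple myeloma cell line; test concentration not given here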
# [14] = biological target: Dihydroorotate dehydrogenase (quinone), mitochondrial (Plasmodium falciparum (isolate 3D7)) (UniProt Q08210); test: PfDHODH enzyme inhibitors, primary screen, biochemical, C-terminal His tag, absorbance 600 nm (AID 1175); conditions: DCIP absorbance 600 nm, higher = more signal, called active from +8 up or from −8 down;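 further: recombinant parasite enzyme with a five histidine tag at its C terminus; test concentration not given here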
# [15] = P. aeruginosa biofilm formation inhibitors, primary screen, strain PAO1, LB-PBS medium, absorbance 600 nm (AID 1176); further: test concentration not given here; conditions: P. aeruginosa PAO1 growth/biofilm, A600, 12 h; higher = more signal
# [16] = S. cerevisiae RM11-1a growth modifiers, primary screen, strain RM11-1a, OD600, basal, 24 h (AID 1177); conditions: OD600, 24 h, higher = more signal, called active from +8 up or from −8 down;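 further: cultures grown under basal conditions with no added stressor; test concentration not given here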
# [17] = E. coli acrAB mutant growth effects, primary screen, E. coli filamentation inducers, strain DRC39, OD650, 24 h (AID 1178); conditions: higher = more signal, called active from +8 up or from −8 down;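 further: growth measured as culture turbidity by optical density at 650 nm; test concentration not given here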
# [18] = E. coli acrAB mutant growth effects, primary screen, E. coli filamentation inducers, strain DRC39, OD650, 48 h (AID 1179);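 further: screen aims at cell division blockers that make cells filament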; conditions: E. coli DRC39 delta-acrAB growth, higher = more signal, called active from +8 up or from −8 down
# [19] = RPMI8226 myeloma cell viability, profiling panel, resazurin fluorescence, basal, 24 h, PK04 Diversity Set (AID 1180); conditions: higher = more signal;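 further: RPMI8826 multiple myeloma cell line at 5000 cells per well; test concentration not given here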
# [20] = biological target: E3 ubiquitin-protein ligase XIAP (Homo sapiens) (UniProt P98170); test: XIAP binders, primary screen, biophysical, small-molecule microarray, fluorescence 635 nm (AID 1181); conditions: small-molecule microarray binding, higher = more signal;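 further: score merges 667 nm emission and signal to noise over triplicate slides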
# Chain of E3 ubiquitin-protein ligase XIAP (Homo sapiens) (P98170 whole entry, looked up): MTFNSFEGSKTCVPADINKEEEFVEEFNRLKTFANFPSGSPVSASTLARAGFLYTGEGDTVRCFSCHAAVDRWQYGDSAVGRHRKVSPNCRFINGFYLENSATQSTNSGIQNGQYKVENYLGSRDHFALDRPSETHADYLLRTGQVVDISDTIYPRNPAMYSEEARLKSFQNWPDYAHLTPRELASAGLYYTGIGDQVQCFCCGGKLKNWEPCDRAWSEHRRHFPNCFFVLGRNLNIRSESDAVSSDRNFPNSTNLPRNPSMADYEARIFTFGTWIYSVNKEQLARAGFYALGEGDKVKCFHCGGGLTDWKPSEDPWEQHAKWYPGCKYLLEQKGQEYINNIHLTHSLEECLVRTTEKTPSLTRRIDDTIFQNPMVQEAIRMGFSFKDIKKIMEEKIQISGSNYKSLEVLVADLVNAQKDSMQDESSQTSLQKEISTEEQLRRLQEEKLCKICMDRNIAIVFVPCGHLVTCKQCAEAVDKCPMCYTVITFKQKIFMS
# Chain of Dihydroorotate dehydrogenase (quinone), mitochondrial (Plasmodium falciparum (isolate 3D7)) (Q08210 whole entry, looked up): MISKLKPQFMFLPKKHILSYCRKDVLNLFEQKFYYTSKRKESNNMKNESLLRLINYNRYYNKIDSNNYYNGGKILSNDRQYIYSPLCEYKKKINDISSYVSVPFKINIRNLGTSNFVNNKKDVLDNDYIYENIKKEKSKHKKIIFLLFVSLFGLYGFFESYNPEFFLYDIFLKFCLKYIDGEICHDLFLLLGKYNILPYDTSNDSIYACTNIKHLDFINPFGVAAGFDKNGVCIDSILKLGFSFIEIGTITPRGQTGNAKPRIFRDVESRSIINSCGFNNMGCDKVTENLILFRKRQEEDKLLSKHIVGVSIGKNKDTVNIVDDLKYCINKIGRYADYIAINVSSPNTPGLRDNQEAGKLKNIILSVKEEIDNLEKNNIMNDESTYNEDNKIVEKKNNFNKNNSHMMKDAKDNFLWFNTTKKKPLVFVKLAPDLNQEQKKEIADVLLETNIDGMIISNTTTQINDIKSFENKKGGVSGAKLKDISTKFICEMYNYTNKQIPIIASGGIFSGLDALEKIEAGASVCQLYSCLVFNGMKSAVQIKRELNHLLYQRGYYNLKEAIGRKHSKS
SMILES,z-score [1],z-score [2],z-score [3],z-score [4],z-score [5],z-score [6],z-score [7],z-score [8],z-score [9],z-score [10],z-score [11],z-score [12],z-score [13],composite z-score [14],z-score [15],z-score [16],z-score [17],z-score [18],z-score [19],composite z-score [20]
CN(C)CCCNC(=O)[C@@]1(Cc2ccccc2I)c2ccccc2C(=O)N(Cc2ccccc2Cl)[C@H]1c1ccc(CO)cc1,-4.22,0.711,-5.11,-3.8,-4.38,-1.9,-0.373 (inactive),-0.935,-2.3,-6.99 (inactive),-6.48,-7.72 (inactive),-8.82 (active),-0.205 (inactive),-0.233 (inactive),-0.0889 (inactive),-0.268 (inactive),-1.26 (inactive),-6.59,0.166
C[C@]12C(=O)N(CCCCCO)[C@@H]3C(=O)N(c4ccc(Cl)cc4)CC=CC31O[C@@H]1/C=C\CCCOC(=O)C12 (stereo not given in full),-0.237,0.282,0.209,0.355,-0.376,-0.259,-0.175 (inactive),0.109,-0.0571,-0.663 (inactive),-0.626,-0.225 (inactive),0.194 (inactive),-0.841 (inactive),-0.677 (inactive),-0.605 (inactive),-0.308 (inactive),-0.175 (inactive),-0.135,0.234
CC1CC/C=C\[C@H]2OC34C=CCN(Cc5ccccc5)C(=O)[C@H]3N(CCO)C(=O)[C@@H]4C2C(=O)O1 (stereo not given in full),-0.106,1.1,0.337,1.47,-0.105,0.0673,0.488 (inactive),-0.657,2.1,-0.783 (inactive),-0.811,-0.73 (inactive),0.32 (inactive),0.622 (inactive),-0.758 (inactive),0.606 (inactive),0.98 (inactive),0.566 (inactive),0.301,-0.147
O=C1O[C@H](c2ccccc2)[C@H](c2ccccc2)N2[C@H]1[C@@H](C(=O)N1CCN(c3ncccn3)CC1)[C@]1(C(=O)Nc3ccc(C#CCCO)cc31)[C@H]2c1ccc(OCCO)cc1,-0.696,0.404,-0.53,-1.04,-0.284,-0.838,0.717 (inactive),-0.883,-0.386,0.978 (inactive),0.956,1.01 (inactive),-0.901 (inactive),-0.692 (inactive),3.36 (inactive),1.2 (inactive),0.275 (inactive),-0.432 (inactive),0.747,0.256
C[C@H]1NC(=O)C([C@@H](C)OCc2ccccc2)NC(=O)[C@@]23C(=O)N[C@@H](Cc4ccccc4)C2[C@H](C)[C@@]2(C)O[C@H]2C3/C=C/CC/C=C/CNC1=O (stereo not given in full),0.33,0.221,0.456,-0.728,-1.2,2.67,0.434 (inactive),0.452,1.84,-0.757 (inactive),-1.3,-0.782 (inactive),0.737 (inactive),0.855 (inactive),-0.766 (inactive),0.604 (inactive),1.36 (inactive),0.336 (inactive),0.189,0.13
CCOC(=O)C1=CCC(c2cccc(Cl)c2)O1 (stereo not given),-1,0.464,-0.531,-0.488,-1.15,-0.454,-0.627 (inactive),0.96,-0.472,1.16 (inactive),0.482,-4.22 (inactive),0.402 (inactive),-0.863 (inactive),0.601 (inactive),-1.6 (inactive),0.484 (inactive),-0.16 (inactive),-0.0798,0.19
CCCC=C(CCC)[C@@H](NC(=O)Cc1ccccc1)c1ccc(C(=O)OC)cc1,-0.988,-0.735,-0.512,-2.42,-0.513,-1.59,-1.7 (inactive),-0.566,-2.09,-0.712 (inactive),-0.704,0.951 (inactive),-1.14 (inactive),-0.831 (inactive),0.964 (inactive),1.49 (inactive),0.276 (inactive),0.543 (inactive),-0.702,0.11
O=C1CSC(c2cccc([N+](=O)[O-])c2)N1c1ccccc1 (stereo not given),-0.295,-0.23,1.71,1.31,-0.566,1.04,1.05 (inactive),0.0369,-0.779,-0.292 (inactive),0.0598,0.483 (inactive),-0.0906 (inactive),-0.861 (inactive),0.199 (inactive),0.468 (inactive),0.869 (inactive),0.869 (inactive),0.407,-0.0056
NC(=O)NCC#Cc1ccc2c(c1)[C@]1(C(=O)N2)[C@H](c2ccc(OCCO)cc2)N2[C@H](c3ccccc3)[C@H](c3ccccc3)OC(=O)[C@H]2[C@@H]1C(=O)N1CCN(c2ncccn2)CC1,0.947,0.212,0.674,-0.167,0.62,-1.45,0.721 (inactive),-0.726,-0.669,1.1 (inactive),0.21,1.04 (inactive),0.963 (inactive),-0.858 (inactive),2.71 (inactive),2.58 (inactive),0.665 (inactive),0.773 (inactive),1.79,-0.149
CC(C)(C)OC(=O)CC[C@]1(C(=O)N2CCCCC2)N=C(c2ccc(OCCCO)cc2)O[C@H]1c1ccccc1CN=[N+]=[N-],1.1,0.876,1.58,-2.99,-2.01,2.46,0.67 (inactive),-0.983,0.358,-1.35 (inactive),-0.725,-0.451 (inactive),0.0183 (inactive),-0.625 (inactive),0.618 (inactive),-0.391 (inactive),2.41 (inactive),2.39 (inactive),-0.357,0.0346
COc1cc(C(O)C2C=CC3C(=O)N(C)C(=O)C3N2NC(=O)OC(C)(C)C)cc(OC)c1OC (stereo not given),-1.58,-0.785,-0.884,-2.19,-0.907,-1.66,-0.321 (inactive),-0.872,0.415,-0.679 (inactive),-1.22,1.74 (inactive),-0.976 (inactive),0.0277 (inactive),0.847 (inactive),0.796 (inactive),-1.01 (inactive),-0.503 (inactive),-1.24,0.085
N#Cc1ccc(NN2C(C(O)c3ccccc3)C=CC3C(=O)N(c4ccccc4)C(=O)C32)cc1 (stereo not given),-1.14,-0.173,0.216,-0.861,-0.32,-0.782,-0.182 (inactive),0.0989,0.976,-0.331 (inactive),-0.822,-1.47 (inactive),-0.0476 (inactive),-0.804 (inactive),0.158 (inactive),-0.323 (inactive),-0.371 (inactive),0.0355 (inactive),-1.15,-0.0062
CN(C)C(=O)[C@@]1(CCC(=O)OC(C)(C)C)N=C(c2ccc(OCCCO)cc2)O[C@H]1c1ccccc1N=[N+]=[N-],0.186,0.727,-0.34,-0.956,0.0691,1.45,-0.371 (inactive),-0.432,-0.0283,0.966 (inactive),0.506,0.314 (inactive),-1.36 (inactive),0.645 (inactive),1.35 (inactive),1.98 (inactive),0.306 (inactive),-0.264 (inactive),-0.839,0.0428
CCCN1C(=O)[C@@H]2Cc3c([nH]c4ccccc34)[C@@H](c3cccc(O)c3)N2C1=O,-0.362,0.407,-1.81,0.342,-0.178,-1.45,0.137 (inactive),-0.137,-0.211,0.264 (inactive),0.944,0.852 (inactive),0.327 (inactive),-0.931 (inactive),0.764 (inactive),0.0696 (inactive),0.19 (inactive),0.0246 (inactive),0.0074,-0.313
CCOC(=O)C1=CC[C@@H](c2ccc(N(CC)CC)cc2)N(S(=O)(=O)c2ccc(C)cc2)[C@H]1c1ccc([N+](=O)[O-])cc1,-0.112,-1.19,0.203,-0.0595,-0.173,4.25,-0.114 (inactive),-0.673,-0.609,0.325 (inactive),-0.407,-0.0341 (inactive),-0.095 (inactive),-0.719 (inactive),0.698 (inactive),-0.101 (inactive),-0.19 (inactive),-0.0619 (inactive),-1.06,-0.0143
CCCNC(=O)[C@@]1(Sc2ccc(C)cc2)CC(=O)N(Cc2ccccc2)[C@@H]1c1ccc(CO)cc1I,-0.422,-0.525,0.0653,-2.18,-2.52,-0.901,-0.686 (inactive),-0.935,-1.89,0.198 (inactive),-0.38,-2.59 (inactive),-3.26 (inactive),-11.5 (active),1.14 (inactive),-0.598 (inactive),0.214 (inactive),0.0547 (inactive),-2.81,0.0471
O=[N+]([O-])c1ccc(C[n+]2ccc(-c3ccc(CO)cc3)cc2)o1,0.0994,0.511,-1.19,0.266,-1.19,-1.48,-0.886 (inactive),0.187,-0.425,-0.335 (inactive),-0.216,-5.16 (inactive),-0.979 (inactive),-1.94 (inactive),0.503 (inactive),-0.0644 (inactive),-1.11 (inactive),-0.495 (inactive),-0.904,-0.0047
